Assay results published in PubChem BioAssay AID1159580 (chemical genetic matrix, 2015).
The campaign covered roughly 5,500 compounds. About 2,000 (36%) were called active. Not shown: some 18% with an inconclusive outcome. Rule as the data show it: active = normalized growth mostly below about 0.91 (no sharp cut-off); inconclusive = no clear call, values can overlap the other calls; inactive = mostly above about 0.92. The list shows a part of the results.

Experiment: chemical genetic growth profiling, strain panel (AID 1159580);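 also: tested at 20 µM; growth read once vehicle control cultures reached saturation at 30 °C; 1 = growth at the plate median or of vehicle wells; lower values mean less growth of the strain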
Conditions: growth OD

Measured: normalized growth

CCCc1nn(C)c2c(=O)[nH]c(-c3cc(S(=O)(=O)N4CCN(C)CC4)ccc3OCC)nc12
inactive: S. cerevisiae deletion strains, locus YJR075W, strain HOC1, hits give low values 1.02 | S. cerevisiae deletion strains, locus YKL009W, strain mrt4, hits give low values 1.01 | S. cerevisiae deletion strains, locus YKL068W, hits give low values 0.995 | S. cerevisiae deletion strains, locus YKL085W, strain MDH1 (second series), hits give low values 0.996 | S. cerevisiae deletion strains, locus YKL085W, strain MDH1, hits give low values 0.996 | S. cerevisiae deletion strains, locus YKL160W, strain elf1, hits give low values 0.999 | S. cerevisiae deletion strains, locus YKL190W, strain CNB1, hits give low values 1.02 | S. cerevisiae deletion strains, locus YKR026C, strain gcn3, hits give low values 1 | S. cerevisiae deletion strains, locus YKR091W, strain srl3, hits give low values 0.987 | S. cerevisiae deletion strains, locus YLL001W, strain dnm1, hits give low values 0.992 | S. cerevisiae deletion strains, locus YLL026W, hits give low values 0.985 | S. cerevisiae deletion strains, locus YLL041C, strain sdh2, hits give low values 0.992 | S. cerevisiae deletion strains, locus YLR027C, strain aat2, hits give low values 0.992 | S. cerevisiae deletion strains, locus YLR039C, strain RIC1, hits give low values 1.02 | S. cerevisiae deletion strains, locus YLR058C, strain SHM2, hits give low values 1.02 | S. cerevisiae deletion strains, locus YLR102C, strain apc9, hits give low values 0.988 | S. cerevisiae deletion strains, locus YLR113W, strain HOG1, hits give low values 1.03 | S. cerevisiae deletion strains, locus YLR221C, strain rsa3, hits give low values 0.988 | S. cerevisiae deletion strains, locus YLR258W, strain gsy2, hits give low values 0.984 | S. cerevisiae deletion strains, locus YLR262C, strain YPT6 (second series), hits give low values 0.986 | S. cerevisiae deletion strains, locus YLR262C, strain YPT6, hits give low values 1.05 | S. cerevisiae deletion strains, locus YLR268W, strain sec22, hits give low values 0.993 | S. cerevisiae deletion strains, locus YLR320W, strain mms22, hits give low values 0.986 | S. cerevisiae deletion strains, locus YLR330W, strain CHS5, hits give low values 1.02 | S. cerevisiae deletion strains, locus YLR342W, strain FKS1 (second series), hits give low values 1.03 | S. cerevisiae deletion strains, locus YLR342W, strain FKS1, hits give low values 0.99 | S. cerevisiae deletion strains, locus YLR357W, strain rsc2, hits give low values 0.983 | S. cerevisiae deletion strains, locus YLR370C, strain arc18, hits give low values 0.988 | S. cerevisiae deletion strains, locus YLR371W, strain rom2, hits give low values 0.978 | S. cerevisiae deletion strains, locus YLR384C, strain iki3, hits give low values 0.981 | S. cerevisiae deletion strains, locus YLR418C, strain cdc73, hits give low values 0.987 | S. cerevisiae deletion strains, locus YML016C, strain PPZ1, hits give low values 1.02 | S. cerevisiae deletion strains, locus YML032C, strain rad52, hits give low values 1 | S. cerevisiae deletion strains, locus YML120C, strain ndi1, hits give low values 0.995 | S. cerevisiae deletion strains, locus YML124C, strain tub3, hits give low values 0.99 | S. cerevisiae deletion strains, locus YMR058W, strain fet3, hits give low values 0.999 | S. cerevisiae deletion strains, locus YMR078C, strain ctf18, hits give low values 1.01 | S. cerevisiae deletion strains, locus YMR125W, strain sto1, hits give low values 0.981 | S. cerevisiae deletion strains, locus YMR129W, hits give low values 0.974 | S. cerevisiae deletion strains, locus YMR205C, strain PFK2, hits give low values 0.981 | S. cerevisiae deletion strains, locus YMR223W, strain ubp8, hits give low values 1 | S. cerevisiae deletion strains, locus YMR231W, strain pep5, hits give low values 0.988 | S. cerevisiae deletion strains, locus YMR263W, strain SAP30, hits give low values 1.03 | S. cerevisiae deletion strains, locus YMR307W, strain GAS1, hits give low values 1.1 | S. cerevisiae deletion strains, locus YNL067W, strain RPL9B, hits give low values 1.03 | S. cerevisiae deletion strains, locus YNL071W, strain lat1, hits give low values 0.991 | S. cerevisiae deletion strains, locus YNL128W, strain TEP1, hits give low values 1.02 | S. cerevisiae deletion strains, locus YNL153C, strain GIM3, hits give low values 1.02 | S. cerevisiae deletion strains, locus YNL183C, strain NPR1, hits give low values 0.978 | S. cerevisiae deletion strains, locus YNL209W, strain ssb2, hits give low values 0.99 | S. cerevisiae deletion strains, locus YNL233W, strain BNI4, hits give low values 1.02 | S. cerevisiae deletion strains, locus YNL248C, strain rpa49, hits give low values 0.981 | S. cerevisiae deletion strains, locus YNL250W, strain rad50, hits give low values 0.995 | S. cerevisiae deletion strains, locus YNL271C, strain bni1, hits give low values 0.99 | S. cerevisiae deletion strains, locus YNL298W, strain CLA4, hits give low values 0.984 | S. cerevisiae deletion strains, locus YNL307C, strain MCK1, hits give low values 0.995 | S. cerevisiae deletion strains, locus YNL322C, strain KRE1 (second series), hits give low values 0.982 | S. cerevisiae deletion strains, locus YNL322C, strain KRE1, hits give low values 1.01 | S. cerevisiae deletion strains, locus YNR049C, strain mso1, hits give low values 0.992 | S. cerevisiae deletion strains, locus YNR052C, strain pop2, hits give low values 1 | S. cerevisiae deletion strains, locus YOL006C, strain TOP1, hits give low values 1.1 | S. cerevisiae deletion strains, locus YOL012C, strain htz1 0.868 | S. cerevisiae deletion strains, locus YOL147C, strain pex11, hits give low values 0.985 | S. cerevisiae deletion strains, locus YOR001W, strain rrp6, hits give low values 0.999 | S. cerevisiae deletion strains, locus YOR061W, strain CKA2, hits give low values 1.02 | S. cerevisiae deletion strains, locus YOR069W, strain VPS5, hits give low values 1.02 | S. cerevisiae deletion strains, locus YOR070C, strain gyp1, hits give low values 0.984 | S. cerevisiae deletion strains, locus YOR080W, strain dia2, hits give low values 0.996 | S. cerevisiae deletion strains, locus YOR083W, strain WHI5, hits give low values 0.987 | S. cerevisiae deletion strains, locus YOR106W, strain vam3, hits give low values 0.987 | S. cerevisiae deletion strains, locus YOR136W, strain idh2, hits give low values 0.991 | S. cerevisiae deletion strains, locus YOR144C, strain elg1, hits give low values 0.986 | S. cerevisiae deletion strains, locus YOR184W, strain ser1, hits give low values 0.988 | S. cerevisiae deletion strains, locus YOR231W, strain MKK1, hits give low values 1.03 | S. cerevisiae deletion strains, locus YOR265W, strain rbl2, hits give low values 1 | S. cerevisiae deletion strains, locus YOR270C, strain vph1, hits give low values 0.983 | S. cerevisiae deletion strains, locus YOR290C, strain snf2, hits give low values 1 | S. cerevisiae deletion strains, locus YOR316C, strain cot1, hits give low values 0.991 | S. cerevisiae deletion strains, locus YPL051W, strain arl3, hits give low values 0.993 | S. cerevisiae deletion strains, locus YPL055C, strain LGE1, hits give low values 1.05 | S. cerevisiae deletion strains, locus YPL078C, strain atp4, hits give low values 0.994 | S. cerevisiae deletion strains, locus YPL106C, strain sse1, hits give low values 0.977 | S. cerevisiae deletion strains, locus YPL240C, strain hsp82, hits give low values 0.997 | S. cerevisiae deletion strains, locus YPL241C, strain CIN2, hits give low values 1.02 | S. cerevisiae deletion strains, locus YPL256C, strain CLN2, hits give low values 1.05 | S. cerevisiae deletion strains, locus YPR119W, strain clb2, hits give low values 0.986 | S. cerevisiae deletion strains, locus YPR141C, strain kar3, hits give low values 0.993 | S. cerevisiae deletion strains, locus YPR163C, strain tif3, hits give low values 0.982 | S. cerevisiae deletion strains, locus YPR167C, strain met16, hits give low values 0.988 | S. cerevisiae deletion strains, strain wtn01, hits give low values 0.998 | S. cerevisiae strains, strain wild type, hits give low values 1.01
active: S. cerevisiae deletion strains, locus YKR001C, strain vps1, hits give low values 0.64
